# MazEF act: activators of E. coli MazEF toxin-antitoxin RNase, primary screen, biochemical, fluorescence, uHTS. Endoribonuclease toxin MazF (Escherichia coli (strain K12)), P0AE70. FAM/BHQ RNA-DNA oligo cleavage fluorescence, 5 h. 350,000 tested, 0.32% active. activation, % at 20 µM; in the data active = activation above about 50%
# Target sequence (P0AE70 whole entry, looked up): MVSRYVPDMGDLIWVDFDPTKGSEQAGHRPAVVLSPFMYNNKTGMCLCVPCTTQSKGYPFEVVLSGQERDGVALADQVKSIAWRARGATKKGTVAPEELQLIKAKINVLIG
# BoNT-F LC inh: BoNT/F light chain protease inhibitors, primary screen, biochemical, flow cytometry, MLPCN library. inhibition, % at 10 µM. Multiplex microsphere protease cleavage assay. AID 588497, 2011. 360,000 tested, 0.22% active. Botulinum neurotoxin type F light chain protease (Clostridium botulinum); in the data active = inhibition above about 35%, passing the limit was not always enough; inconclusive = no clear call, values can overlap the other calls; note: plate controls were buffer without enzyme for full effect and enzyme alone for no effect
# Autofluor counter: compound fluorescence in toxin protease inhibitor counterscreen | compound autofluorescence counterscreen, microsphere flow cytometry; active compounds read high | fluorescence intensity (no concentration beside the values) | 360,000 tested, 3.1% active; in the data active = fluorescence intensity above about 16000; inconclusive = no clear call, values can overlap the other calls
# Anthrax LF prot: Bacillus anthracis LF protease inhibitors, primary screen, biochemical, multiplex microsphere, MLPCN library | multiplex microsphere protease cleavage assay | AID 588501, 2011 | Lethal factor (Bacillus anthracis), P15917 | 360,000 tested, 0.12% active | inhibition, % at 10 µM; note: plate controls were buffer without enzyme for full effect and enzyme alone for no effect
# BoNT-A LC inh2: BoNT/A light chain protease inhibitors, primary screen, biochemical, flow cytometry, MLPCN library | Botulinum neurotoxin type A light chain protease (Clostridium botulinum A str. ATCC 3502) | multiplex microsphere protease substrate cleavage | inhibition, % at 10 µM | 360,000 tested, 0.17% active; note: plate controls were buffer without enzyme for full effect and enzyme alone for no effect
# Numbers without * were called inactive; ? = inconclusive; nt = not tested or not shown. This is a sample that favours compounds with a hit; in the whole collection about 3.7% have one here. Cut-off read from the data, not from the text of the source, unless noted: active = inhibition above about 30%; inconclusive = no clear call, values can overlap the other calls; inactive = below that.
SMILES,MazEF act,BoNT-F LC inh,Autofluor counter,Anthrax LF prot,BoNT-A LC inh2
CCCCCNC(=O)CN(c1ccc2c(c1)OCO2)S(C)(=O)=O,6.5,-1.0,20699*,-2.2,-0.1
Cc1ccc(C2CC2C(=O)NNC(=S)Nc2cccc(Cl)c2)cc1 (centres undefined),1.8,-3.7,20873*,-1.7,-1.1
COn1c(SC2CCCCC2)nc2ccccc2c1=O,-5.0,-8.0,17818*,-2.7,-6.4
COc1ccc(/C=N/N2CCN(Cc3ccc(C)cc3)CC2)cc1Br,-2.9,43.3*,4367,-6.2,-3.0
CCCCn1c(O)c(C(CC)=NCc2cc(OC)cc(OC)c2)c(=O)[nH]c1=O,1.5,1.1,22230*,-2.4,0.5
Cc1ccc(NC(=O)COC(=O)Cn2c(C)csc2=O)cc1C,-0.5,-9.3,17233*,-5.8,-2.8
CCC(CC)C(=O)Nc1cccc(C(=O)Nc2ccc(S(=O)(=O)Nc3ccc(C)cc3)cc2)c1,4.1,-3.7,22769*,1.1,-0.4
N[C@@H](Cc1c[nH]c2ccccc12)c1nnc(SCc2ccc(F)cc2)o1,7.4,-3.6,24676*,-3.3,?
COc1cc2c(cc1OC)C(c1cccs1)CC(=O)N2 (centres undefined),-4.5,-2.6,5372,-2.1,0.0
Cc1ncc2c(c1OC(=O)c1ccccc1)COC(C)(C)OC2,1.4,-3.6,23118*,-1.2,?
Cc1ccc(CNC(=O)c2ccc(C#CC(C)(C)O)s2)cc1,-2.4,-6.0,22677*,-1.5,?
O=C(NC1CCN(Cc2ccccc2)CC1)c1ccc(S(=O)(=O)NCc2ccco2)cc1,-25.6,-1.7,3395,-0.5,-0.6
Cc1ccc2cccnc2c1NC(=S)NC(=O)c1ccccc1,-2.3,0.6,22969*,1.9,?
COc1ccc(Cl)cc1NC(=O)C1CCCO1 (centres undefined),4.8,2.0,4532,-5.5,-0.7
CCSc1ccc(C(=O)Nc2ccc(Br)cn2)cc1[N+](=O)[O-],-1.9,11.8,19284*,-5.8,-5.8
O=C(Oc1ccc2ccccc2c1)c1cncc(Br)c1,0.0,-6.8,11232,0.2,-0.3
COc1cccc(O)c1CN1CCCC(C(=O)c2cccc(C(F)(F)F)c2)C1 (centres undefined),-2.9,0.6,4196,-5.2,-0.2
CN1C(=O)S/C(=C/c2cccnc2)C1=O,1.4,-3.7,21884*,-0.6,-0.1
O=[N+]([O-])c1ccccc1NC1CCN(Cc2ccccc2)CC1,-5.2,-9.7,4712,-10.8,-0.3
CC(C)CCN1C(=O)CCC1(C)C(=O)NC1CCCCCCC1 (centres undefined),5.6,-0.9,23125*,-1.0,-0.3
Cc1ccc(C(=O)Nc2sc3c(c2C(=O)NCc2ccco2)CCCC3)cc1,-6.5,-34.3,4637,-6.7,-1.0
COc1cc(OC)cc(C(=O)Nc2ccc(S(=O)(=O)N(C)C)cc2)c1,-4.1,-1.7,19847*,-2.5,0.6
O=C(O)CC(CC(=O)Nc1nncs1)c1ccccc1 (centres undefined),5.0,-4.9,3227,0.5,-0.7
Cc1occc1-c1nc(-c2ccncc2)no1,-7.4,3.2,21018*,-2.3,3.3
Cc1oc2ccccc2c1-c1cn2c(n1)SCC2,5.6,-5.0,23992*,-5.0,?
SMILES,MazEF act,BoNT-F LC inh,Autofluor counter,Anthrax LF prot,BoNT-A LC inh2
COc1cc(C(=O)Nc2cc(-c3ccccc3)[nH]n2)cc(OC)c1OC,0.2,1.1,20197*,-15.4,?
CCCn1c(SCC(=O)Nc2cc(C)on2)nc2c1c(=O)n(C)c(=O)n2C,-3.8,3.2,22114*,-3.6,0.2
Cc1cc(/C=C2/SC(=S)N(c3ccc([N+](=O)[O-])cc3)C2=O)c(C)n1-c1cccnc1,-15.9,1.9,4024,13.7,32.9*
CCN1C(=O)[C@H]2[C@@H](c3ccc(OC)cc3)N[C@]3(CCCN(CCC(C)C)C3=O)[C@H]2C1=O,-16.4,-6.0,3870,0.4,-0.2
O=C(CSc1nnc2ccc(-c3ccccn3)nn12)Nc1cccc(F)c1,-4.3,-3.2,3857,-8.6,-0.6
CCCn1c(=O)c(C(=O)Nc2ncccc2C)c(O)c2ccccc21,11.0,1.2,3926,-3.5,0.5
CCCCCCN1C[C@H](O)[C@@H](n2cc(C3CC3)nn2)C[C@@H]1c1ccc(C)cc1,9.7,-5.7,4638,1.1,-0.8
COc1ccc(NC(=O)C(C)N2c3cccc4cccc(c34)S2(=O)=O)cc1OC (centres undefined),8.3,8.4,10491,0.4,2.0
CCc1nnc2sc(-c3ccc(NC(=O)c4ccco4)cc3)nn12,1.1,-3.2,16661*,-0.9,-1.9
CSc1ccccc1NC(=O)CN1CCN(S(=O)(=O)c2ccccc2[N+](=O)[O-])CC1,0.3,-4.2,8031,-9.8,-1.3
CCc1nc2ccc(C(=O)NCCN3CCOCC3)cn2c1N(C)Cc1ccc(OC)cc1,nt,0.1,3658,-4.0,-0.1
O=C(NC1CCCCC1)c1cc(-c2ccccc2O)on1,10.1,-4.0,5571,-1.5,-1.0
COc1ccccc1NS(=O)(=O)c1cc(C(=O)N2CCN(C(=O)c3ccco3)CC2)ccc1F,1.7,-4.9,3002,-0.6,-0.1
Cc1ccc(Nc2cc(Cl)nc(N)n2)c([N+](=O)[O-])c1,6.4,-0.5,2927,-6.1,-0.3
C#CCOC(=O)c1ccccc1C(=O)OCC#C,-7.4,-6.4,2823,-3.1,-0.3
CN(C(=O)COC(=O)c1cc2c(s1)CCCCC2)C1CCS(=O)(=O)C1 (centres undefined),6.4,2.6,5691,0.7,0.9
CCOC(=O)CSc1nc2c(c(=O)[nH]c(=O)n2C)n1C/C=C(/C)Cl,-14.0,0.5,24116*,-3.1,?
CCc1c(C)c2ccc(OCC(=O)OC)cc2oc1=O,-4.1,-9.9,17530*,-4.9,?
Cc1nn(CCC(=O)NNC(=S)Nc2ccc(Cl)cc2)c(C)c1[N+](=O)[O-],1.6,6.0,7836,-6.9,2.0
O=C(NCCSc1ccc(Cl)cc1)c1ccco1,6.6,2.3,21843*,-2.1,2.0
CSc1nc(=O)n2cccc(C)c2n1,0.7,-5.4,21767*,-1.4,-4.7
O=S(CC(O)c1ccccc1)c1ccccc1 (centres undefined),1.3,-7.4,4065,0.2,-0.4
Cc1ccc(CNC(=O)NC2CCCCC2)cc1,-5.9,-4.1,4441,2.8,-0.5
CN(C)c1ccc2nc3ccc(=[N+](C)C)cc-3sc2c1,-4.4,-24.8,2168,7.1,31.5*
